The panel holds about 83,000 compounds, 20% with a hit somewhere; the sample as a whole holds those more often.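 For each line, cells grew in 96-well plates with the test compound present at a single concentration for 48 hours.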 Unmarked numbers belong to inactive results. The source made the active and inactive calls. How the source made its calls: active means growth percent below 10; inactive means the rest.
Legend:
Test in all cases: NCI-60 one-dose screen, 48 h (100 = growth as untreated, 0 = no growth, -100 = all killed)
Conditions in all cases: 10 µM unless noted
[1] = test system: NCI-H23 lung
[2] = test system: NCI-H226 lung
[3] = test system: NCI-H322M lung
[4] = test system: HOP-62 NSCLC
[5] = test system: NCI-H460 lung
[6] = test system: HOP-92 NSCLC
[7] = test system: NCI-H522 lung
[8] = test system: A549/ATCC NSCLC
[9] = test system: 786-0 renal
[10] = test system: COLO 205 colon
[11] = test system: DU-145 prostate
[12] = test system: K-562 leukemia
[13] = test system: MALME-3M melanoma
[14] = test system: MDA-MB-231 breast
[15] = test system: RXF 393 renal
[16] = test system: SF-268 CNS
[17] = test system: SF-295 CNS
[18] = test system: SF-539 CNS
[19] = test system: UACC-257 melanoma
[20] = test system: M14 melanoma

Compound | growth [1] | growth [2] | growth [3] | growth [4] | growth [5] | growth [6] | growth [7] | growth [8] | growth [9] | growth [10] | growth [11] | growth [12] | growth [13] | growth [14] | growth [15] | growth [16] | growth [17] | growth [18] | growth [19] | growth [20]
CCCc1cc(=O)n2c(C(=O)Nc3cccc(C(=O)OCC)c3)c(C(=O)Nc3ccc(F)cc3)sc2n1 | 79.8% [30 µM] | 89% [30 µM] | 97.3% [30 µM] | 36.6% [30 µM] | 23% [30 µM] | -31.5% [30 µM] (active) | 65% [30 µM] | 3.58% [30 µM] (active) | 15.1% [30 µM] | 72.9% [30 µM] | 79.9% [30 µM] | 79.7% [30 µM] | 71.9% [30 µM] | 47% [30 µM] | -27.2% [30 µM] (active) | 57.5% [30 µM] | 44.5% [30 µM] | 33.9% [30 µM] | 64.5% [30 µM] | 75.2% [30 µM]
CC(C)(C)N1CCC1CN (stereo not given) | 104% | 111% | 118% | 108% | 109% | 108% | 135% | 104% | 96.4% | 138% | 118% | 135% | 147% | 116% | 155% | 100% | 115% | 91.8% | -6.55% (active) | 101%
COc1ccc(C(=O)c2sc3nc(C)cc(C)c3c2N)cc1OC | 74.3% | 89.8% | 87.9% | 53.4% | 67.6% | 89.7% | -13.1% (active) | 60% | 99.5% | 102% | 90.7% | 92.6% | 83.3% | 56.3% | 93.9% | 60.1% | 89.8% | 92.2% | 95.1% | 105%
Cc1cc(C)nc(SC2=C(Nc3ccc(O)cc3)C(=O)N(Cc3ccccc3)C2=O)n1 | 98.8% [40 µM] | 89.7% [40 µM] | 108% [40 µM] | 100% [40 µM] | 85.3% [40 µM] | 38.1% [40 µM] | 78.3% [40 µM] | 63% [40 µM] | 97.6% [40 µM] | 108% [40 µM] | 96.8% [40 µM] | 78.1% [40 µM] | 102% [40 µM] | 80.7% [40 µM] | 29.3% [40 µM] | 74.6% [40 µM] | 94.8% [40 µM] | 94.2% [40 µM] | 88.1% [40 µM] | 105% [40 µM]
C=CC(=O)Nc1cccc(-c2nc(SC)nc(NCCc3ccc(OC)c(OC)c3)c2C#N)c1 | 47.6% | 40.8% | 90.9% | 75.1% | 74.6% | 62.2% | 39.2% | 46.9% | 68.2% | 77.8% | 56.9% | 31.2% | 54.8% | 64.1% | 59.4% | 61.9% | 43% | 65.6% | 29.7% | 26.9%
O=c1cc(/C(=C2/C=CC=N2)c2ccc[nH]2)c2cc(Cl)ccc2o1 | 62.3% | 35% | 55.8% | 50.4% | 24.3% | 66.5% | 56.1% | 55.2% | 22.4% | 87.2% | 47% | 24.8% | 66.6% | 71% | -29.1% (active) | 56.4% | 13.9% | 16.1% | 38.3% | 35.5%
CN1CCN(CCCOc2cccc3nc(Nc4cc(Cl)cc(Cl)c4)ccc23)CC1 | 36.7% | -10.9% (active) | 3.59% (active) | 19.8% | -37% (active) | 3.95% (active) | -18.3% (active) | 0.988% (active) | 37.3% | -67.4% (active) | -23.8% (active) | -54.7% (active) | -53.5% (active) | -44.6% (active) | 38.8% | 16% | 40.2% | 7.62% (active) | -44.6% (active) | -55.7% (active)
COc1ccc(CCNc2nc3c(c(=O)n(Cc4ccc(Br)cc4)c(=O)n3C)n2C)cc1OC | 84.1% | 86.6% | 93.8% | 113% | 96.9% | 92.8% | 84.2% | 90% | 102% | 103% | 107% | 69.8% | 87.2% | 81.9% | 120% | 92.6% | 89.1% | 88.5% | 92.4% | 101%
Cc1[nH]c(-c2cc(N)ccc2Cl)c2c1C(=O)CCCC2 | 36.3% | 36.1% | 40.8% | 15.9% | 57.3% | 24.5% | 16.2% | 45.2% | 40.1% | 22.6% | 66.3% | 23.2% | 32.4% | 22% | 19.6% | 53.5% | 31.8% | 25.3% | 18.6% | 39.3%
O=C(/C=C/c1cc(CN2CCOCC2)c(O)c2ncccc12)c1cc(CN2CCOCC2)c(O)c2ncccc12 | 30.5% | 34.6% | 45.5% | 16% | 9.34% (active) | -4.72% (active) | 14.4% | 2.72% (active) | 24.6% | 30.2% | 26.9% | 10.4% | 38.9% | 30.6% | 35.3% | 30.2% | 14.7% | 15% | -6.41% (active) | 31.3%
COc1ccc2[nH]cc(-c3noc(C(=O)c4cn(C)c5ccc(F)cc45)n3)c2c1 | 90.2% | 83.5% | 96.1% | 100% | 95.6% | 84.9% | 92.8% | 105% | 103% | 96% | 103% | 101% | 95.5% | 90.1% | 116% | 95.3% | 98.8% | 95.8% | 97.5% | 98.6%
COc1cc2nc(N3CCCC3)nc(NCc3ccccc3)c2cc1OC | 82.3% | 90% | 79.7% | 86.8% | 79.2% | 61.4% | 73.1% | 76% | 78.6% | -20.7% (active) | 80.9% | 1.41% (active) | 41.2% | 68.9% | 35.7% | 87.6% | 71.1% | 52.4% | -46.6% (active) | -71.2% (active)
Cn1c(NCCc2ccc(O)c(O)c2)nc2c1c(=O)n(Cc1ccc(Cl)c(Cl)c1)c(=O)n2C | 91.5% | 73.7% | 82.1% | 104% | 88.2% | 45.3% | -28.7% (active) | 80.3% | 83% | 57.4% | 74.5% | 79.6% | 75.7% | 69.5% | 72% | 64.8% | 97.3% | 75.6% | 84.6% | 85.6%
Nc1n[nH]c2ccc([C@@H]3Nc4ccc5cn[nH]c5c4[C@H]4C5CCC(C5)[C@@H]34)cc12 (stereo not given in full) | 43.5% | 37.9% | 47.2% | 48.3% | 1.13% (active) | 104% | 27.1% | 24.4% | 38.4% | -9.43% (active) | 18.3% | 10.8% | 51.7% | 50.8% | -1.15% (active) | 42% | 13.2% | -19.6% (active) | 72.6% | 10.7%
C=C(C)[C@@H]1CC[C@]2(C(=O)OC)CC[C@]3(C)[C@H](CC[C@@H]4[C@@]5(C)C/C(=C/c6cccc(I)c6)C(=O)C(C)(C)[C@@H]5CC[C@]43C)[C@@H]12 | 91.4% | 94.2% | 97.3% | 88% | 101% | 100% | 89% | 101% | 95.3% | 125% | 113% | 96.9% | 91.6% | 98.4% | 88.1% | 95.1% | 97.6% | 91.7% | 107% | 103%
